From PubChem BioAssay (EPA / NIEHS)
Calls of active or inactive are those of the source. The calls were made as follows: active = hit-call score of the fitted dose curve at least 0.9, where 1 is the maximum; inactive = score below 0.9.

read-out: Heat shock 70 kDa protein 1 (HSPA1A), gene 3303; assay: LTEA_HepaRG_HSPA1A: Life Technologies and Expression Analysis (LTEA) Assay for Heat shock 70 kDa protein 1 (HSPA1A) using HepaRG (AID 2283502); conditions: mRNA level, 48 h; actives raise or lower the signal
Experimental: LTEA_HepaRG is a cell based, multiplexed-readout assay that uses HepaRG, a human liver cell line, with measurements taken at 48 hours after chemical dosing on a 96-well plate.LTEA_HepaRG_HSPA1A is one of 102 assay component(s) measured in the LTEA HepaRG cell culture assay. It is a marker of Oxidative Stress.Data from the assay component LTEA_HepaRG_HSPA1A was analyzed into 1 endpoint. This assay endpoint, LTEA_HepaRG_HSPA1A, was analyzed with bidirectional fitting relative to DMSO as the negative control and baseline of activity. Using a type of inducible reporter, measures of mRNA induction for gain or loss-of-signal activity can be used to understand regulation of transcription factor activity. To generalize the intended target to other relatable targets, this assay endpoint is annotated to the dna binding intended target family, where the subfamily is heat shock protein.
A total of 1060 chemcials from the ToxCast library were tested in eight-point concentration-response experiments. Cell culture and cytotoxicity assays were conducted at Thermo Fisher Scientific's Custom Services facility (Madison, WI). A single lot of human HepaRG cells (Thermo Fisher Scientific, Frederick, MD) was used for the cell culture experiments. 96-well format collagen type I coated plates of human HepaRG cells were prepared using established methods. Briefly, cryopreserved HepaRG cells were thawed, plated at a density of approximately 100,000 cells/well in HepaRG Thaw, Plate, and General Purpose media (HPRG770, Thermo Fisher Scientific), and incubated for 48 hours. 0.5% DMSO was selected as vehicle control to balance the requisite need of DMSO in HepaRG cultures to maintain differentiation (for example, baseline metabolism, proportions of hepatocytes vs. cholangiocytes), while enabling further hepatic receptor pathway activation (for example, PXR and CAR) in response to chemical exposure. 48 hours after plating, the culture medium was replaced with HepaRG Serum-Free Incudtion Media. Cells were exposed to each test chemical in duplicate and maintained in CO2 incubators for another 48 hours. Chemical plates were thawed to room temperature and 200x concentrations of treatment groups were prepared. 8-point conentration-reponse curves were made with the highest exposure at 100 uM, followed by half-log dilutions, all in 0.5% DMSO. Each test plate contained variouse controls, induction positive controls (1mM phenobarbital), cytotoxicity positive controls ([…] aflatoxin B1), vehicle controls (0.5% DMSO), and total lysis controls (0.5% DMSO). Cell morphology images were taken using an Essen IncuCyte FLR automated microscope, with six 96-well plates imaged in about 24 minutes. Images were captured and exported and JPEG files. Spent culture media was transfered to black-well plates for the LDH assay, and remaining media was sorted at -80 C for later use. Cells were treated with RLT buffer and frozen until shipped for gene expression analysis. Total RNA was isolated from the cell suspension in 75 uL of Buffer RLT (Qiagen, Germantown, MD 20874) by Quintiles/Expression Analysis (Durham, NC) using a custom isolation procedure. Total RNA from each plate well was transferred to a preamplification plate. Fluidigm's 96.96 Dynamic ArrayTM (Fluidigm, Amsterdam, the Netherlands) technology was used for gene expression analyses by quantitative reverse transcription polymerase chain reaction (qRT-PCR, performed by Quintiles/Expression Analysis, Durham, NC)89. Standard TaqManTM Assays (Applied Biosystems/ThermoFisher Scientific, Foster City, CA) were used to assess the expression of 93 genes selected based on their selectivity and sensitivity to important hepatic receptors known to be modulated by environmental chemicals; importance in human hepatocyte functionality; and hepatotoxicity. […]

SMILES	outcome	AC50
CC1(C)C(=O)N(Cl)C(=O)N1Cl	inactive	
Cn1cc[nH]c1=S	inactive	
OC[C@H]1O[C@@H]2O[C@H]3[C@H](O)[C@@H](O)[C@@H](O[C@H]4[C@H](O)[C@@H](O)[C@@H](O[C@H]5[C@H](O)[C@@H](O)[C@@H](O[C@H]6[C@H](O)[C@@H](O)[C@@H](O[C@H]7[C@H](O)[C@@H](O)[C@@H](O[C@H]1[C@H](O)[C@H]2O)O[C@@H]7CO)O[C@@H]6CO)O[C@@H]5CO)O[C@@H]4CO)O[C@@H]3CO	inactive	
OCCNCCO	inactive	
C=CCc1cc(S(=O)(=O)c2ccc(O)c(CC=C)c2)ccc1O		79 µM (active)
CC(C)c1nnc2ccc(-c3ocnc3-c3cc(F)ccc3F)cn12	inactive	
COc1cc2c(c(OC)c1OC)-c1ccc(OC)c(=O)cc1[C@@H](NC(C)=O)CC2	inactive	
O=C(O)[C@H](O)[C@@H](O)C(=O)O	inactive	
O=C(NO)C1(NS(=O)(=O)c2ccc(Oc3ccc(F)cc3)cc2)CCOCC1	inactive	
Nc1ccn([C@@H]2O[C@H](CO)[C@@H](O)[C@@H]2O)c(=O)n1	inactive	
Cc1ccc(S(=O)(=O)NC(=O)NN2CCCCCC2)cc1	inactive	
CCCCN1C(=O)[C@@H]([C@H](O)C2CCCCC2)NC(=O)C12CCN(Cc1ccc(Oc3ccc(C(=O)O)cc3)cc1)CC2		1.8 µM (active)
c1ccc2c(c1)-c1cccc3c1c-2cc1ccccc13		18.5 µM (active)
CC(C)CCCCCCOC(=O)C1CCCCC1C(=O)OCCCCCCC(C)C (stereo not given)	inactive	
Cc1nccn1-c1ccc(Sc2cccc(C3(C(N)=O)CCOCC3)c2)cc1	inactive	
CCCCCCOC(=O)CC(CC(=O)OCCCCCC)(OC(=O)CCC)C(=O)OCCCCCC	inactive	
CCCCCCCC1CCC(=O)O1 (stereo not given)	inactive	
NC(=O)N1c2ccccc2C=Cc2ccccc21	inactive	
OCc1ccccc1	inactive	
O=c1[nH]cnc2c1ncn2[C@H]1CC[C@@H](CO)O1	inactive	

SMILES	outcome	AC50
NC(=O)NN=Cc1ccc([N+](=O)[O-])o1	inactive	
OCC(CO)(CO)CO	inactive	
OCCOCCOCCO	inactive	
CC(C)C(=O)Nc1ccc([N+](=O)[O-])c(C(F)(F)F)c1	inactive	
COS(C)(=O)=O	inactive	
c1ccc2cc3ccccc3cc2c1	inactive	
CCCc1ccccc1	inactive	
C[C@]12C=CC(=O)C=C1CC[C@H]1[C@@H]3C[C@@H](O)[C@](O)(C(=O)CO)[C@@]3(C)C[C@H](O)[C@@]12F	inactive	
CCN(CC)C(=S)SSC(=S)N(CC)CC	inactive	
NNC(=O)c1ccncc1	inactive	
Cc1ncc([C@@H](CCCCCCc2ccc3c(n2)NCCC3)CC(=O)O)cn1	inactive	
Cn1c(=O)c2[nH]cnc2n(C)c1=O	inactive	
COCc1nnc(-c2ccc[n+]([O-])c2)n1-c1c(Cl)c(Cl)cc2[nH]c(=O)c(=O)[nH]c12	inactive	
O=C1CN(N=Cc2ccc([N+](=O)[O-])o2)C(=O)N1	inactive	
CC(=O)c1ccccc1	inactive	
CCn1nc(C)c2c1C(=O)NCC(c1ccc(O)cc1)=N2	inactive	
NC(N)=O	inactive	
CCCCC(CC)C(=O)OCCOCCOCCOC(=O)C(CC)CCCC (stereo not given)	inactive	
O=C(O)c1cccc(C(=O)O)c1	inactive	
CCCCCCCCN(C)C	inactive	
